# Assay outcomes from PubChem.
# D1 PAM: enhances dopamine response at the human D1 receptor; P21728; HEK293 TREx D1 cells, calcium flux, dopamine EC20 potentiation; potentiation, % at 10 µM; actives 0.036% (n = 360,000); AID 504651; in the data active means potentiation above about 30%
# Target sequence (P21728 whole entry, looked up): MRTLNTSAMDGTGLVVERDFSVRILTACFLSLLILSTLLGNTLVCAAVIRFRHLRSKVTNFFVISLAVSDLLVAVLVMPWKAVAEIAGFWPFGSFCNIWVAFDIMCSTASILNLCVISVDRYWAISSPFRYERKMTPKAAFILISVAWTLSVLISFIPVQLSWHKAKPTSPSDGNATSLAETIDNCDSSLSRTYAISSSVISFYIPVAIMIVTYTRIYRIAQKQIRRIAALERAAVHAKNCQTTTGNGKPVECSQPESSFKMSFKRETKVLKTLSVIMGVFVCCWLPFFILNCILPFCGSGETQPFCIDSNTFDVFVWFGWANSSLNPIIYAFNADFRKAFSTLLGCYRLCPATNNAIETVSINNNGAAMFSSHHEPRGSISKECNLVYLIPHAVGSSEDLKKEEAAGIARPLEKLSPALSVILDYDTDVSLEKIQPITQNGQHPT
# D1 ag: agonists of human D1 dopamine receptor; P21728; HEK293 T-REx D1 cells, calcium flux, agonist mode; activation, % at 2 µM; actives 1% (n = 360,000); in the data active means activation above about 30%
#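 Inducible HEK293 T-REx D1 cells, force-coupled to calcium signalling, were plated at 4000 cells/well with tetracycline and held overnight at 30 C. After no-wash calcium dye loading, compound-evoked calcium rise over 180 s flagged agonists.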
# D1 antag: blocks dopamine activation of the human D1 receptor. HEK293 TREx D1 cells, calcium flux, dopamine EC80; hits give low values. actives 3.2% (n = 360,000). P21728. AID 504652. activity change, negative = inhibition, % at 10 µM; in the data active means activity change below about -30%
#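 HEK293 T-REx cells expressing inducible, force-coupled D1 receptor; no-wash Ca dye, 30–90 min RT. Cmpd → 180 s read at 1 Hz → EC80 DA → 180 s read.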
# TRPV1 agonist: agonists of human vanilloid receptor 1 (TRPV1) | Q8NER1 | TRPV1-expressing cells, Fluo-8 calcium influx, agonist mode | AID 540275 | actives 0.19% (n = 320,000) | activation, % at 8.33 µM; in the data active means activation above about 80%; inconclusive means between about 30% and that limit
#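 Cells expressing TRPV1 were dye-loaded with Fluo-8 and read kinetically: 10 s baseline, 3 min after compound (agonist portion), then 2 min after EC20 capsaicin (allosteric enhancer portion). Calcium-bound dye fluorescence at 480/520 nm.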
# TRPV1 PAM: potentiators of human vanilloid receptor 1 (TRPV1). TRPV1-expressing cells, Fluo-8 calcium influx, capsaicin EC20 potentiation. potentiation, % at 8.33 µM. AID 540277. actives 0.02% (n = 320,000); in the data active means potentiation above about 80%; inconclusive means between about 30% and that limit
#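 Fluo-8 calcium influx in TRPV1-expressing cells, kinetic read (ex 480/em 520 nm). Compound added and read 3 min for agonist activity, followed by capsaicin at EC20 final and 2 min further read for enhancement.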
# A number is an active result; . = inactive; ? = inconclusive; / = no result given. Hits are enriched below; roughly 4.2% of the tested compounds scored in any of these assays.
SMILES,D1 PAM,D1 ag,D1 antag,TRPV1 agonist,TRPV1 PAM
COc1ccccc1NC(=O)Nc1ccc(N2CCOCC2)cc1,.,.,-42.6,.,.
N/C(=N/O)C(c1ccccc1)c1ccccc1,.,.,-44,.,.
CC(=O)c1cc2ccc(O)cc2oc1=O,.,38,.,.,.
CCOC(=O)c1ccc(N2C(=O)c3[nH]nc(-c4ccc(C)cc4)c3C2c2cccc(F)c2)cc1 (stereo unspecified),.,.,.,/,/
CCc1ccc(CNc2ccc(N3CCN(C(C)=O)CC3)cc2)cc1,.,34,.,.,.
CCC(C)(C)c1ccc(OCCCC[n+]2cccc(C)c2)c(C(C)(C)CC)c1,.,169,.,.,.
CC1=NN(c2ccccc2)C(=O)/C1=C\C=C1/N(C)c2ccccc2C1(C)C,.,68,.,.,.
CC(C)CCn1c(=O)c2cccnc2n(CC(=O)Nc2ccccc2)c1=O,.,.,.,/,/
COc1ccc(Br)c(C(=O)N(C)CC(=O)Nc2ccc(N3CCOCC3)cc2)c1,.,.,-51,.,.
CCc1sc(C(=O)N2CCCN(C)CC2)cc1Br,.,.,.,.,.
CC(=O)c1c(C)n(-c2cccc(C)c2)c2ccc(OC(=O)COc3ccccc3)cc12,.,.,.,/,/
CCc1ccc(N2C(=O)CN(Cc3ccc(OC)c(OC)c3)C2=S)cc1,.,.,-82.9,?,.
COc1ccccc1CC(=O)Nc1ccc(S(=O)(=O)N(C)C2CCN(C)CC2)cc1,.,.,.,.,.
Cc1cccc(N2C(=O)CN=C2Nc2nc(C)cc(C)n2)c1,.,.,-32.2,.,.
O=C(Nc1ccccc1N1CCCC1)c1ccc(Cl)cc1Cl,.,.,-33.4,.,.
O=C(Cn1cnc2ccccc21)OCC(=O)N1CCCc2ccccc21,.,.,-61,.,.
CCc1nc2sc3c(c2c(=O)n1N)CCC3,.,.,.,.,.
CCOc1ccc2nc(C)cc(C(=O)O)c2c1,.,.,.,.,.
Cc1ccc(-n2ncc(C(=O)NCc3ccccc3C)c2-n2cccc2)cc1,.,.,.,/,/
Cc1cc(/C=N/NC(=O)C(O)(c2ccccc2)c2ccccc2)c(C)n1-c1cccc(C(=O)O)c1,.,.,-31,/,/
O=C(c1cc(-c2ccc(Cl)cc2)on1)N(Cc1ccc(F)cc1)Cc1ccco1,.,30.4,-39.0,/,/
CCOC(=O)CC(NC(=O)C(CC)c1ccccc1)c1ccccc1Cl (stereo unspecified),.,.,.,.,.
Cc1cccc(N2CCN(C(=O)c3cn(C)c4ccc(S(=O)(=O)N(C)C)cc4c3=O)CC2C)c1 (stereo unspecified),.,.,.,/,/
COc1ccc(NC(=O)Cc2noc3ccc(C)cc23)cc1Cl,.,.,-31,/,/
O=C(Nc1ccccc1)c1ccc(-c2ccccc2)s1,.,51,.,?,.
SMILES,D1 PAM,D1 ag,D1 antag,TRPV1 agonist,TRPV1 PAM
Cc1nc2nc(C)c(CCC(=O)NC(C)c3ccc4c(c3)OCCO4)c(C)n2n1 (stereo unspecified),.,.,-48,.,.
COCc1cc(C)nc2sc3c(c12)NC(c1ccc(O)cc1)N(c1ccc(OC)cc1)C3=O (stereo unspecified),.,.,.,/,/
CCC1CN(C(=O)N2CCC(C(=O)NCCC3=CCCCC3)CC2)c2cc(C)ccc2O1 (stereo unspecified),.,.,-31.1,/,/
Cc1c(C(=O)OC2CCCCC2)[nH]c2c1C(=O)CC(c1ccc(C(C)(C)C)cc1)C2 (stereo unspecified),.,.,.,/,/
CCOC(=O)c1c(NC(=O)C2c3ccccc3Oc3ccccc32)sc(C)c1CC,.,.,.,/,/
COc1cccc(NC(=O)c2ccco2)c1,.,.,.,.,.
O=C(Cc1csc(NC(=O)Nc2cccc(Cl)c2)n1)NCc1ccccn1,.,.,-31,.,.
COc1ccc(NC(=O)c2cccc([N+](=O)[O-])c2)cc1,.,.,.,.,?
COc1ccc(-c2nsc(NC(=O)c3oc4cc(C)c(C)cc4c3C)n2)cc1,.,.,.,/,/
Cc1ccccc1OCCCCn1c(CO)nc2ccccc21,.,.,.,?,.
CC(C)c1nn2c(=O)cc(COC(=O)C3CCCCC3)nc2s1,.,.,.,/,/
CCOC(=O)N1CCN(CC(O)COc2ccccc2C(C)(C)C)CC1 (stereo unspecified),.,.,.,.,.
COc1ccc(Cl)cc1NC(=O)CSc1ccc2nnc(CCNS(=O)(=O)c3ccccc3)n2n1,.,.,.,/,/
O=C(/C=C/c1ccc(F)cc1)Nc1nc2n(n1)C(c1ccc(Cl)cc1)C=C(c1ccccc1)N2 (stereo unspecified),.,.,.,/,/
